The values below come from PubChem BioAssay (NCI).

Among the test systems are SR leukemia; RPMI-8226 leukemia; OVCAR-8 ovarian; OVCAR-5 ovarian; OVCAR-4 ovarian; SK-OV-3 ovarian; IGROV1 ovarian; OVCAR-3 ovarian; HS 578T breast; NCI/ADR-RES ovarian; T-47D breast; BT-549 breast; MDA-MB-435 melanoma; SW-620 colon; MCF7 breast; HCT-116 colon; HCC-2998 colon; KM12 colon.
Common to all, as to assay: NCI-60 one-dose screen, 48 h (100 = growth as untreated, 0 = no growth, -100 = all killed)
What all share (details): 10 µM unless noted

Compounds without any hit were thinned out: in the full panel of roughly 83,000, 20% have a hit.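 Step 1: grow cells in 96-well plates. Step 2: add test compound at a single concentration. Step 3: incubate 48 h. Step 4: record percent growth.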 Values without a mark were called inactive. The source made the active and inactive calls. How the source made its calls: active means growth percent below 10; inactive means the rest.

`Cc1ccc(-c2csc(NC(=O)N3CCN(c4cc5c(cc4F)c(=O)c(C(=O)O)cn5C4CC4)CC3)n2)cc1`: the growth with SR leukemia was 18.2%; in the test with RPMI-8226 leukemia, 4.84% (active); in the test on OVCAR-8 ovarian, 7.72% (active); in the test on OVCAR-5 ovarian, 23.2%; with OVCAR-4 ovarian, 33.5%; with SK-OV-3 ovarian, -11.6% (active). Moreover, the growth with IGROV1 ovarian was 17%; in the test on OVCAR-3 ovarian, 7.6% (active); with HS 578T breast, 38.6%; in the test on NCI/ADR-RES ovarian, 21.8%; with T-47D breast it was 11.5%; with BT-549 breast, 3.9% (active). Also, the growth with MDA-MB-435 melanoma was 17.6%; in the test on SW-620 colon, 27.2%; in the test with MCF7 breast, 6.05% (active); in the test on HCT-116 colon, 11.4%; in the test with HCC-2998 colon it was 32.9%; with KM12 colon, 11.4%.

Take `COc1ccc(-c2cc(-c3cc(OC)c(OC)c(OC)c3)c(C#N)c(=O)n2CCCCCC(=O)NO)cc1`: the growth was 78.2% in the test on SR leukemia; 72.8% with RPMI-8226 leukemia; 87% with OVCAR-8 ovarian; 108% with OVCAR-5 ovarian; 100% in the test with OVCAR-4 ovarian; 122% with SK-OV-3 ovarian. Also, the growth with IGROV1 ovarian is 101%; with OVCAR-3 ovarian it was 101%; in the test with HS 578T breast, 85.2%; in the test with NCI/ADR-RES ovarian it was 96.1%; in the test on T-47D breast it was 71.7%; in the test on BT-549 breast, 99.5%. Further, the growth with MDA-MB-435 melanoma is 98.2%; with SW-620 colon it was 101%; in the test with MCF7 breast, 89%; in the test on HCT-116 colon, 88%; with HCC-2998 colon, 110%; in the test with KM12 colon it was 93.4%.

Turning to `CC[C@]12C=CCN3CC[C@@]4(c5ccc(OC)cc5N(C)[C@H]4[C@@](O)(C(=O)OC)[C@@H]1OC(=O)CCCN1CCOCC1)[C@@H]32`, the growth is 111% in the test with SR leukemia; 96.2% in the test with RPMI-8226 leukemia; 104% in the test with OVCAR-8 ovarian; 114% in the test with OVCAR-5 ovarian; 108% in the test with OVCAR-4 ovarian; 111% with SK-OV-3 ovarian. Besides, the growth in the test on IGROV1 ovarian is 112%; in the test on OVCAR-3 ovarian, 108%; in the test on HS 578T breast, 107%; with NCI/ADR-RES ovarian, 106%; in the test on T-47D breast, 106%; in the test on BT-549 breast it was 105%. For the same compound, the growth with MDA-MB-435 melanoma is 100%; with SW-620 colon it was 105%; with MCF7 breast it was 103%; in the test with HCT-116 colon, 101%; in the test with HCC-2998 colon, 109%; with KM12 colon, 107%.

As to `C=CCn1c(SCC(=O)Nc2ccc(C(=O)/C=C/c3ccc(OC)cc3)cc2)nnc1-c1ccccc1`, the growth in the test with SR leukemia is 85.3%; with RPMI-8226 leukemia, 5.8% (active); in the test on OVCAR-8 ovarian it was 101%; in the test with OVCAR-5 ovarian, 82.7%; in the test on OVCAR-4 ovarian, 77.4%; with SK-OV-3 ovarian it was 106%. Also, the growth in the test on IGROV1 ovarian is 84.9%; with OVCAR-3 ovarian, 89.5%; in the test on HS 578T breast, 100%; in the test on NCI/ADR-RES ovarian, 89.1%; in the test with T-47D breast, 57.3%; in the test on BT-549 breast, 43.8%. The growth in the test on MDA-MB-435 melanoma was 49%; with SW-620 colon it was 97.7%; in the test on MCF7 breast, 20%; with HCT-116 colon, 9.87% (active); with HCC-2998 colon it was 102%; in the test on KM12 colon, 82.6%.

Turning to `COc1cc(-c2nc(NC(C)=O)sc2-c2ccnc(NCCNS(=O)(=O)c3ccccc3)n2)ccc1Cl`, the growth in the test with SR leukemia is 13.1%; in the test on RPMI-8226 leukemia, 13.8%; in the test with OVCAR-8 ovarian, 37.6%; in the test with OVCAR-5 ovarian, 84.9%; in the test on OVCAR-4 ovarian, 61.6%; with SK-OV-3 ovarian, 26.9%. In addition, the growth was 51.6% in the test on IGROV1 ovarian; 25.7% with OVCAR-3 ovarian; 27.3% in the test on HS 578T breast; 93.2% in the test on NCI/ADR-RES ovarian; 41.8% in the test on T-47D breast; -8.24% (active) in the test with BT-549 breast. Further, the growth is -62.3% (active) with MDA-MB-435 melanoma; 33.3% with SW-620 colon; 14.1% in the test on MCF7 breast; 12.2% in the test on HCT-116 colon; 73.2% in the test on HCC-2998 colon; 25.6% in the test with KM12 colon.

On to `Nc1ncnc2c1c(-c1ccc(Oc3ccccc3)cc1)nn2CC1SSCC1O` (configuration not stated), for which the growth in the test with SR leukemia is -16.2% (active); in the test with RPMI-8226 leukemia it was 38%; in the test on OVCAR-8 ovarian, 67.7%; in the test on OVCAR-5 ovarian it was 81.4%; in the test with OVCAR-4 ovarian, 67.4%; with SK-OV-3 ovarian, 44.3%. Further, the growth with IGROV1 ovarian is 15.6%; in the test on OVCAR-3 ovarian, 11.9%; in the test with HS 578T breast, 66.7%; with NCI/ADR-RES ovarian, 77.5%; with T-47D breast, 7.22% (active); in the test on BT-549 breast, 82%. Moreover, the growth with MDA-MB-435 melanoma is -0.185% (active); with SW-620 colon it was 78.7%; in the test with MCF7 breast, 16%; in the test on HCT-116 colon, 43.8%; in the test with HCC-2998 colon, 80.4%; in the test on KM12 colon, 46.5%.

Regarding `COc1ccc(Nc2ncccc2NC(=O)c2cn(Cc3cccc(Oc4ccccc4)c3)nn2)cc1OC`, the growth was 34.9% with SR leukemia; 73.2% in the test with RPMI-8226 leukemia; 90.8% with OVCAR-8 ovarian; 111% in the test with OVCAR-5 ovarian; 68.2% with OVCAR-4 ovarian; 93.5% in the test with SK-OV-3 ovarian. Further, the growth is 89.5% in the test with IGROV1 ovarian; 73.3% in the test with OVCAR-3 ovarian; 72.9% in the test with HS 578T breast; 77% in the test with NCI/ADR-RES ovarian; 49.2% in the test with T-47D breast; 73% in the test on BT-549 breast. Moreover, the growth was 4.74% (active) in the test on MDA-MB-435 melanoma; 73% in the test with SW-620 colon; 48.5% with MCF7 breast; 80.7% with HCT-116 colon; 88.1% with HCC-2998 colon; 57.6% in the test with KM12 colon.

As for `C=C(CN1CC=CCC1)[C@@H]1CC[C@]2(CO)CC[C@]3(C)[C@H](CC[C@@H]4[C@@]5(C)CC[C@H](O)C(C)(C)[C@@H]5CC[C@]43C)[C@@H]12`, the growth with SR leukemia was 76.9%; in the test with RPMI-8226 leukemia, 88%; in the test with OVCAR-8 ovarian, 101%; in the test with OVCAR-5 ovarian it was 109%; with OVCAR-4 ovarian, 92.8%; with SK-OV-3 ovarian, 107%. The growth was 107% with IGROV1 ovarian; 102% with OVCAR-3 ovarian; 95.3% with HS 578T breast; 90.1% in the test with NCI/ADR-RES ovarian; 87.6% in the test with T-47D breast; 105% in the test with BT-549 breast. In addition, the growth with MDA-MB-435 melanoma was 105%; with SW-620 colon it was 106%; in the test on MCF7 breast it was 88.7%; in the test on HCT-116 colon, 94.4%; with HCC-2998 colon, 116%; in the test with KM12 colon it was 107%.

Take `O=C(Nc1ccccc1)c1sc(-c2ccccc2)cc1O`: the growth was 70.4% in the test with SR leukemia; 74.4% in the test on RPMI-8226 leukemia; 119% in the test on OVCAR-8 ovarian; 94.2% with OVCAR-5 ovarian; 90.9% in the test with OVCAR-4 ovarian; 106% with SK-OV-3 ovarian. In addition, the growth is 92.5% in the test on IGROV1 ovarian; 84.1% in the test on OVCAR-3 ovarian; 92% in the test with HS 578T breast; 93.4% with NCI/ADR-RES ovarian; 101% with T-47D breast; 95.8% in the test with BT-549 breast. Further, the growth in the test on MDA-MB-435 melanoma was 90%; in the test with SW-620 colon, 102%; with MCF7 breast it was 78.9%; with HCT-116 colon, 96.5%; in the test with HCC-2998 colon, 101%; in the test on KM12 colon, 85.1%.
